# DAX1 inh-1 – DAX1 (NR0B1) inhibitors, primary screen, cell-based, HEK293, Gal4-DAX1, luciferase luminescence. Nuclear receptor subfamily 0 group B member 1 (Homo sapiens), P51843. HEK293 Gal4-DAX1 luciferase reporter. inhibition, % at 6.75 µM. 340,000 tested, 0.99% active. AID 504766, 2011;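 active = inhibition above the mean over all tested compounds plus 3 SD, cut at about 4.2% in these data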;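 note: 0% = DAX1-transfected cells with DMSO and 100% = empty-vector control cells with DMSO; inhibition shows as a rise in luminescence from relieved DAX1 repression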
# Target sequence (P51843 207-470 limits assumed): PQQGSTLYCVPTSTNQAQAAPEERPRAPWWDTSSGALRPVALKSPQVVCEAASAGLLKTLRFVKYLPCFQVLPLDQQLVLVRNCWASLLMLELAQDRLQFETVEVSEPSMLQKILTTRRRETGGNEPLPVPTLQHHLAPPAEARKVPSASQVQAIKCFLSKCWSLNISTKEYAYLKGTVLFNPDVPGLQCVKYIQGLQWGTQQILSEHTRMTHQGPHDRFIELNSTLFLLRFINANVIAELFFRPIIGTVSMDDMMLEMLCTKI
# hcDAF-12 act – H. contortus DAF-12 nuclear receptor activators, primary screen, cell-based, luminescence, HEK293, lit1-tk-luc reporter; HEK293 hcDAF-12 lit1-tk-luc reporter; 0% DMSO, 100% Δ7-dafachronic acid; activation, % at 6.8 µM; 370,000 tested, 1.4% active;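 active = activation above the mean of all tested compounds plus 3 SD, cut at about 5.5% in these data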;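 note: 100% = response to 3 µM Δ7-dafachronic acid high control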
# ssDAF-12 act – S. stercoralis DAF-12 nuclear receptor activators, primary screen, cell-based, luminescence, HEK293, GRIP1 co-expression, lit1-tk-luc. AID 652126, 2013. HEK293 ssDAF-12/GRIP1 lit1-tk-luc reporter; % of 3 µM dafachronic acid response. Nuclear hormone receptor DAF-12 (Strongyloides stercoralis). 370,000 tested, 1% active. activation, % at 6.8 µM;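 active = activation above the mean over all tested compounds plus 3 SD, cut at about 0.9% in these data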;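 note: 0% = DMSO-only wells and 100% = 3 µM delta7-dafachronic acid wells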
# DAX1 inh-2 – DAX1 (NR0B1) inhibitors on StAR promoter, primary screen, cell-based, luminescence, SF-1 (NR5A1), full-length DAX-1; 370,000 tested, 1.1% active; AID 652010, 2013; HEK293T StAR-luciferase reporter, SF-1/DAX-1 repression relief; inhibition, % at 6.8 µM;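 active = inhibition above the mean over all tested compounds plus 3 SD, cut at about 3.6% in these data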;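 note: 0% = DAX-1 cells with DMSO and 100% = cells lacking DAX-1 with DMSO; higher inhibition means more luminescence from relief of DAX-1 repression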
# AHR activator – AHR activators, primary screen, cell-based, luminescence, luciferase reporter, human; Aryl hydrocarbon receptor (Homo sapiens), P35869; AHR-responsive luciferase reporter cells; activation, % at 5 µM; 320,000 tested, 2.5% active; in the data active = activation above about 47%;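 note: 0% = vehicle wells and 100% = reference agonist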
# hgDAF-12 ag – H. glycines DAF-12 receptor agonists, primary screen, cell-based, luminescence, HEK293, GAL4 fusion, UAS-luciferase | Nuclear hormone receptor DAF-12 (Heterodera glycines), GAL4 fusion | HEK293 GAL4-hgDAF12 UAS-luciferase reporter, agonist luminescence; normalized to butyrate control | activation, % at 6.8 µM | 370,000 tested, 1.8% active;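 active = activation above a cutoff set at the mean of all screened compounds plus 3 SD, cut at about 10% in these data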;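 note: 0% = DMSO wells and 100% = sodium butyrate wells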
# * marks the source's active call; other numbers are inactive results; / = no result given. Compounds with a hit are over-represented: about 5.7% of the library has one in this group of screens.
SMILES,DAX1 inh-1,hcDAF-12 act,ssDAF-12 act,DAX1 inh-2,AHR activator,hgDAF-12 ag
COc1ccc(NC(=O)c2cc(-c3cc(C)cc(C)c3O)n[nH]2)cc1Cl,-1.0,-0.2,-1.0,-1.0,80.3*,0.2
Cc1ccc(CN2CC[C@H]3C=CCc4cccc(c43)C2)cc1,-0.1,-1.0,-0.7,0.3,2.3,1.8
CCCC(=O)Oc1ccc(C2NC(=O)c3ccccc3O2)cc1 (configuration not stated),1.6,-1.6,0.3,-0.3,56.4*,0.2
COc1ccc(CCN2CC(C(=O)Nc3ccccc3F)CC2=O)cc1OC (configuration not stated),4.6*,-0.8,-0.5,-0.9,-1.4,-0.9
Cc1ccc(S(=O)(=O)N(CC(=O)NC2CC3CCC2C3)c2ccccc2)cc1 (configuration not stated),-0.3,-1.1,-0.9,0.4,/,-0.2
CNc1nc(-c2cccc(C(=O)N(C)C)c2)cn2ccnc12,/,-0.2,-1.1,-0.7,/,2.4
N/C(Cc1nc(-c2ccc(Cl)cc2)cs1)=N/O,2.2,0.0,-1.2,-0.5,7.0,1.3
O=C(/C=C/c1cccc(F)c1)Nc1ccc(S(=O)(=O)Nc2ncccn2)cc1,-1.4,-0.6,-1.2,0.3,54.0*,-1.9
CSCc1ccc(C(=O)N2CCCC(Nc3ccc4c(c3)OCCO4)C2)o1 (configuration not stated),-0.4,1.4,-1.0,-0.4,5.0,2.2
Cc1ccc(OC(=O)c2ccc(S(=O)(=O)N(C)C)cc2)c(-n2nc3ccccc3n2)c1,4.3*,3.2,0.5,2.9,19.6,12.0*
CCc1cccc(CC)c1NC(=O)CSc1nc2ccc(N3C(=O)C4C(C3=O)[C@H]3C=C[C@@H]4C3)cc2s1 (some centres not stated),0.2,-2.7,-1.7,-1.3,17.4,-4.3
COc1ccc(NC(=O)c2sc(SCc3ccccc3)nc2N)cc1,0.2,-1.0,-0.6,0.3,47.9*,-0.2
Nc1cnnc(N/N=C\c2ccccc2)c1Cl,3.0,1.6,-0.9,0.7,23.5,0.8
O=C(O)/C=C/c1ccc(O)c(O)c1,-0.2,0.0,-1.4,0.5,-1.3,1.3
Cc1cccc(NC(=O)c2cc(-c3cc(C)cc(C)c3O)n[nH]2)c1,-0.9,-1.1,-1.2,-0.7,65.5*,1.3
CCOC(=O)c1c(C)nc(-c2ccccc2)nc1NC(=O)CC,0.8,2.9,-0.8,1.6,47.1*,6.7
Cc1ccc2nc(N(CCN(C)C)C(=O)c3ccc4ccccc4c3)sc2c1,0.2,/,/,/,2.0,/
COc1cc(-c2nc3ccc4ccccc4c3c3c2CCC3)ccc1O,0.5,-0.2,-1.1,0.3,71.6*,-1.3
O=C(/C=C/C=C/c1ccc2c(c1)OCO2)N1CCCCC1,5.3*,4.5,-0.5,1.6,17.9,9.9
COc1cccc(CNc2ccc3c(c2)nc(C)n3C)c1OC,2.2,2.3,-0.3,0.2,67.1*,2.8
CCCCNC(=S)N/N=C/c1sccc1C,2.2,-1.4,-1.2,-0.5,24.4,10.9*
N#C/C(=C\c1ccc([N+](=O)[O-])cc1)C(=O)Nc1ccccc1O,-0.7,3.9,-0.3,0.2,42.3,6.1
CC(C)(C)NC(=O)Cn1c(SCC(=O)NC2CC2)nc2ccccc21,4.7*,-0.8,-0.1,0.2,0.4,-1.8
O=C(c1ccco1)N1CCCC(Nc2ccc3c(c2)OCCO3)C1 (configuration not stated),1.0,6.3*,-0.3,1.7,20.9,1.7
Cc1ccc(NC(=O)/C=C/c2ccc(Cl)cc2)nc1,0.5,-1.8,-1.9,1.1,17.8,10.3
SMILES,DAX1 inh-1,hcDAF-12 act,ssDAF-12 act,DAX1 inh-2,AHR activator,hgDAF-12 ag
CCN(CC)S(=O)(=O)c1ccc(C)c(NC(=O)COC(=O)CN2C(=O)NC(C)(C)C2=O)c1,0.8,-0.2,0.9*,-0.1,0.6,-1.9
CC1CCCC(C)N1C(=O)c1cc(-c2ccco2)on1 (configuration not stated),-0.4,-0.1,0.7,0.4,-4.1,-1.2
NS(=O)(=O)c1ccc(N/C=C/C(=O)c2ccc(Br)cc2)cc1,-0.2,3.5,0.2,0.8,3.9,9.2
Cc1ccc(-n2nc(CC#N)c(C#N)c2N)cc1Cl,0.1,4.5,1.3*,0.0,68.1*,-0.9
Cc1ccc(C2=NNC(=Nc3ccc(F)cc3)SC2)cc1,0.2,5.7*,-0.6,0.4,/,10.9*
Cn1c(O)c(/C=C2\C=NN=C2c2ccccc2)sc1=S,0.6,1.9,-1.1,0.4,74.9*,1.5
C[C@H](CO)N1C[C@H](C)[C@H](CN(C)C(=O)C2CCCCC2)OCc2cnnn2CCCC1=O,/,-1.0,-1.2,0.8,/,2.5
Cn1nc(C(=O)Nc2ccc(S(=O)(=O)N3CCCC3)cc2)ccc1=O,-0.1,2.7,-1.1,-0.6,-1.4,1.0
COc1cc(NC(=O)c2cc(OC)c(OC)c(OC)c2)ccc1NC(=O)c1cccs1,-1.8,-4.0,-1.8,-1.8,17.0,-2.1
Oc1ccc(-c2cc(-c3ccc(O)cc3)nc(-c3ccccc3)n2)cc1,1.7,-2.5,-2.0,-0.8,1.9,2.1
COc1ccc(S(=O)(=O)Nc2ccc(F)c(F)c2)cc1C(=O)N1CCOCC1,0.3,-3.1,-0.6,-0.1,-3.1,-1.7
Cn1nc(C(=O)Nc2ccc(S(=O)(=O)Nc3ncccn3)cc2)ccc1=O,5.1*,-1.7,-0.6,0.3,2.8,4.0
Nc1[nH]c(N=NC(=O)c2ccc(F)cc2)c2ccccc12,1.0,3.0,-0.8,1.6,13.3,4.1
COc1ccc(NC(=O)c2scc(S(=O)(=O)C(C)C)c2N)cc1,2.5,4.7,1.2*,2.3,6.7,10.9*
O=C(CCCCC(=O)Nc1c(I)cc(I)c(C(=O)O)c1I)Nc1c(I)cc(I)c(C(=O)O)c1I,-0.7,0.4,1.9*,0.3,1.4,-1.7
C[C@H](NC(=O)c1cc2c(cn1)[nH]c1ccccc12)C(=O)O,1.1,2.7,0.0,0.2,/,2.5
Cc1ncnc(N)c1CCCNc1ccccc1,1.2,1.0,-1.1,-0.6,/,-2.8
O=C(Nc1ccccc1F)O[C@@H]1CC[C@@]23CCCN2C(=O)CCC[C@H]3C1,/,1.4,-1.1,/,/,0.5
Cc1ccc(NC(=O)CSc2nccn2C)cc1F,1.1,1.7,-0.5,4.4*,8.7,2.8
CCCCN(C)CCNC(=O)c1ccc(Cn2c(=S)[nH]c3ccc(Br)cc3c2=O)cc1,-0.1,-0.1,-1.3,4.0*,-2.4,0.0
COc1ccc(OC)c(Nc2ncnc3sc(-c4ccccc4)cc23)c1,1.2,-0.6,-1.4,-0.5,69.4*,-1.0
COc1ccc(NC(=O)C2CC2)cc1OC1CCCC1,3.1,/,/,/,10.9,/
